Assay outcomes deposited in PubChem BioAssay by several laboratories.
MEX-5 binding: MEX-5 zinc finger RNA-binding disruptors – biochemical, C. elegans, fluorescence polarization, MLPCN library, primary screen; Zinc finger protein mex-5 (Caenorhabditis elegans), Q9XUB2; MEX-5/FITC-TCR2 RNA binding; stronger effect = lower value; activity score (negative = inhibition of binding), % at 10 µM; 300,000 tested, 0.38% active; AID 1832, 2009;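 active = inhibition past about -25% in most replicates, and total fluorescence under double the plate's negative control median, limit read from the data; inconclusive = replicates evenly split on the limit, or fluorescence at least double controls; inactive = too little inhibition in most replicates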
GLD-1 RNA inh: GLD-1/TGE RNA complex disruptors, primary screen, biochemical, fluorescence polarization | AID 2280, 2010 | 320,000 tested, 0.44% active | purified GLD-1 + fluorescein TGE RNA | inhibition, % at 5.96 µM;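 active = percent inhibition above a per-plate cutoff, the plate mean of test compounds plus 3 SD, cut at about 30% in these data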
MCL1-BIM inh: inhibitors of MCL1 binding to BIM-BH3, primary screen, biochemical, fluorescence polarization. Induced myeloid leukemia cell differentiation protein Mcl-1 (Homo sapiens), Q07820. GST-MCL1 / FITC-Bim-BH3 fluorescence polarization. inhibition, % at 10.9 µM. 320,000 tested, 0.68% active. AID 2057, 2009;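 active = inhibition above the mean inhibition of all tested compounds plus 3 SD, set per campaign, cut at about 40% in these data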;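 note: higher means more loss of mP so more displacement of Bim peptide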
EBV gp42 block: Epstein-Barr virus gp42 inhibitors, primary screen, biochemical, uHTS, fluorescence polarization. Fluorescence polarization binding assay, mP read-out. inhibition, % (tested at 21.74 µM). Glycoprotein 42 (Epstein-Barr virus (strain AG876)), Q1HVG2. AID 1085, 2008. 220,000 tested, 0.42% active; in the data active = inhibition above about 50%
Target sequence (Q1HVG2 whole entry, looked up): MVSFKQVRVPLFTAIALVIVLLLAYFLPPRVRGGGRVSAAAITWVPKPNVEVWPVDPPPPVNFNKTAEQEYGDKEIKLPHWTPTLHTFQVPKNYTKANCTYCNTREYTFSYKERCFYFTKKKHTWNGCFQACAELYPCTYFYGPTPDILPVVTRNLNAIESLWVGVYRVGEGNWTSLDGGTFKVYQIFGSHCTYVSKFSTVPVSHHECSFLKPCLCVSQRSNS
Bcl-xL primary: inhibitors of human Bcl-xL, primary screen, biochemical, fluorescence polarization, HTS | inhibition, % at 10.9 µM | AID 2129, 2009 | 320,000 tested, 0.7% active | Bcl-2-like protein 1 (Homo sapiens), Q07817 | GST-Bcl-xL / FITC-Bim BH3 peptide fluorescence polarization;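 active = inhibition above the mean of all tested compounds plus 3 SD, cutoff set per campaign, cut at about 30% in these data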;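 note: inhibitors lower millipolarization by displacing the labeled peptide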
Target sequence (Q07817 whole entry, looked up): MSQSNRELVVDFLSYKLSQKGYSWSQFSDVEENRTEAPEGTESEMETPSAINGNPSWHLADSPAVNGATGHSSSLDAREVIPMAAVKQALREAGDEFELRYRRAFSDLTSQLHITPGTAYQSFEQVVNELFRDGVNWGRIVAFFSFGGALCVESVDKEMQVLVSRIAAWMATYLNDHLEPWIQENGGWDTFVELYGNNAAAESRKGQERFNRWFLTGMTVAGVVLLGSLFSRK
eLon inh: inhibitors of E. coli Lon protease, primary screen, biochemical, fluorescence polarization; P0A9M0; purified E. coli Lon protease; inhibition, % at 7.94 µM; 360,000 tested, 0.42% active; AID 602123, 2011; in the data active = inhibition above about 13%, passing the limit was not always enough
Bcl-xL conf: Bcl-xL inhibitors blocking Bim BH3 binding, confirmation, counter-screen for MCL1 inhibitor project, biochemical, fluorescence polarization | shares compounds with MCL1-BIM inh | GST-Bcl-xL / FITC-Bim BH3 peptide FP binding | inhibition, % at 10.9 µM | 1,700 tested, 54% active | AID 2166, 2009;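 active = inhibition above a cutoff equal to the mean inhibition of all tested compounds plus 3 SD, cut at about 30% in these data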
MCL1 BIM confirm: inhibitors of MCL1 binding to BIM-BH3, confirmation, biochemical, fluorescence polarization, triplicate; shares compounds with MCL1-BIM inh; AID 2168, 2009; inhibition, % at 10.9 µM; 1,700 tested, 61% active; GST-MCL1 / FITC-Bim-BH3 fluorescence polarization;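 active = inhibition above the average of all tested compounds plus 3 SD, cut at about 40% in these data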
A number is an active result; 0 = inactive; ? = inconclusive; - = not tested or not shown; + = active, no number. In the library only some 1.5% were active in any assay of this set; here they are far more common.

SMILES	MEX-5 binding	GLD-1 RNA inh	MCL1-BIM inh	EBV gp42 block	Bcl-xL primary	eLon inh	Bcl-xL conf	MCL1 BIM confirm
COc1ccc(NC(=O)c2c3c(nc4ccccc24)CCC3)cc1S(=O)(=O)N1CCOCC1	0	0	50	0	0	0	0	45
O=c1c(Cc2c(F)cccc2Cl)c(O)ccn1CCc1c[nH]c2ccccc12	0	0	0	0	0	0	-	-
O=C(NCCc1ccccc1)c1ccc2nc(-c3ccco3)c(-c3ccco3)nc2c1	0	0	40	55	0	0	42	75
CC(=O)NN1C(=O)/C(=C/c2ccc(Br)o2)SC1=S	0	0	45	0	0	0	0	0
CCc1cc(-c2n[nH]c(C)c2-c2ccccc2Cl)c(O)cc1OC	0	0	0	-	0	0	-	-
COc1ccccc1-n1nnnc1SCC(=O)Nc1ccc(C)c(N)c1	0	92.6	139.0	-	140.6	0	0	0
O=C(NCCO)c1ccc2nc(-c3ccco3)c(-c3ccco3)nc2c1	-39	0	56	0	43	0	60	77
CS(=O)(=O)N(CC(=O)NC1CC2CCC1C2)c1ccc(Oc2ccccc2)cc1 (stereo unspecified)	0	0	0	0	0	0	-	-
CCCC(=Nc1ccccc1)C1=C(O)C(C(=O)OC)C(C)(C)CC1=O (stereo unspecified)	0	0	0	0	0	0	-	-
CC(=O)Nc1ccc(S(=O)(=O)NC2CCS(=O)(=O)C2)cc1Cl (stereo unspecified)	0	0	0	0	0	0	-	-
COc1ccc(NC(=O)CN(C)C(=O)c2cc3c(s2)CCC3)cc1	0	0	74	-	0	0	0	71
CCCOc1cc(N)ccc1C(=O)OCCN(CC)CC	-	0	0	-	0	0	-	-
C=CCN1C=C2C(=O)C(C)(OC(=O)CCC(=O)OC)C(=O)C(Br)=C2C=C1c1ccc(OC)cc1 (stereo unspecified)	-28	0	74	0	71	0	52	56
[O-][n+]1c2ccccc2[n+]([O-])c2cc(O)ccc21	0	0	46	-	0	0	45	77
CN1c2cccc3cccc(c23)N(C)C1(C)C	0	0	0	0	0	0	-	-
COc1ccc(/C=C2/SC(c3ccc(C)cc3)=NC2=O)cc1OC	?	0	0	0	0	0	-	-
COCCn1c(SCC(=O)N2CCCCC2)nc2c(c1=O)SC(C)C2 (stereo unspecified)	0	0	0	-	0	0	-	-
O=S(=O)(NC1CCCC1)c1ccc(F)cc1F	-	-	-	-	-	0	-	-
Cc1nccn1CCCNC(=O)CC1C(=O)NCCN1Cc1ccc(F)cc1Cl (stereo unspecified)	0	0	0	-	0	0	-	-
O=C1NC[C@H](Cc2ccccc2)N(C[C@@H]2CCCN2C[C@H](Cc2ccccc2)N2C[C@H](Cc3ccc(O)cc3)N(CCc3ccccc3)C(=O)C2=O)C1=O	-	-	-	-	-	0	-	-
O=C1NC(=S)S/C1=C/c1ccc(N2CCOCC2)o1	?	0	65	0	47	0	39	0
COc1cc(-c2nnc(SCc3cc(=O)oc4cc(O)c(O)cc34)o2)cc(OC)c1OC	0	0	62	0	0	0	0	61
CC(C)c1ccc(C2C(C(=O)c3ccco3)=C(O)C(=O)N2CCN2CCOCC2)cc1 (stereo unspecified)	0	0	0	-	0	0	-	-
CCCCOc1ccc(C2OC34CCCCC3C(C#N)(C#N)C2(C#N)C(=N)O4)cc1 (stereo unspecified)	-	92	166	0	137	0	52	68
Cc1cc(C)c(C(O)c2ncc(-c3ccccc3Cl)[nH]2)c(C)c1 (stereo unspecified)	-	-	-	-	-	0	-	-
SMILES	MEX-5 binding	GLD-1 RNA inh	MCL1-BIM inh	EBV gp42 block	Bcl-xL primary	eLon inh	Bcl-xL conf	MCL1 BIM confirm
O=C1NC(=O)[C@@H]2C3c4ccccc4C=CN3[C@H](C(=O)c3cccs3)[C@H]12 (stereo partly specified)	-53.2	101.5	124.3	88.4	122.6	-	61.2	87.3
Cn1c(=O)c(Nc2ccc(Cl)cc2)c2c3c(cccc31)C(=O)c1ccccc1-2	-41	172	+	176	+	-	162	197
Cc1nnc(NC(=O)c2cc(-c3ccco3)nc3ccccc23)s1	0	0	65.5	-	0	0	0	0
CCOc1ccc(S(=O)(=O)Nc2ncn[nH]2)cc1	0	0	0	-	0	0	-	-
COc1cc(NC(=O)c2noc3c2CCC3)c(OC)cc1Cl	0	0	50	0	0	0	0	53
Nc1ncnc2oc(-c3ccco3)c(-c3ccco3)c12	0	0	95.1	0	36.2	0	40.0	93.1
Cn1c(CNc2ccc(O)cc2)nc2ccccc21	0	92	66	-	56	0	81	82
COC(=O)c1ccccc1NC(=O)c1noc2c1CCC2	0	0	41	0	0	0	0	49
c1ccc(-c2cn3nc4c(nc3n2)CCCC4)cc1	-37	91	130	63	112	0	78	97
O=C1CC(/C=C/c2ccc([N+](=O)[O-])cc2)=Nc2ccccc2N1	-	0	0	0	0	0	-	-
O=C(COc1ccc(Cl)cc1Cl)N1CCN(C(=O)c2ccco2)CC1	0	0	0	-	0	0	-	-
Cc1ccc2cc3c(N)c(C(=O)N4CCOCC4)sc3nc2c1	0	0	0	0	0	0	-	-
CC(Sc1nc2sc3c(c2c(=O)n1-c1ccccc1)CCCC3)C(=O)O (stereo unspecified)	0	0	0	0	0	0	-	-
CCN(CC(=O)Nc1cc(Cl)ccc1C)C(=O)c1nc2nc(C)cc(C)n2n1	-	0	0	-	0	0	-	-
CC(=O)n1c(C=Nc2ccc(Cl)cc2)c(O)c2ccccc21	?	0	58.9	124.7	80.8	0	154.4	184.9
O=C(COC(=O)c1cc(-c2ccco2)nc2ccccc12)NCc1ccccc1	0	0	0	0	0	0	-	-
C#CCN(C[C@H]1[C@H](OC(=O)Nc2c(C)noc2C)[C@H](OC(=O)Nc2c(C)noc2C)C[C@@H](C(=O)OC)[C@H]1C(=O)OC)S(=O)(=O)c1ccc(C)cc1	-	-	-	-	-	0	-	-
Cc1oc2c(cc(NS(=O)(=O)c3ccc(C(C)C)cc3)c3ccccc32)c1C(=O)O	0	32.3	75.0	-	69.4	0	109.5	137.5
